# The source holds several records for some structures; these can differ, active in one and inactive in another. The source made the active and inactive calls. Rule for the calls: active = hit-call score of the fitted dose curve at least 0.9, where 1 is the maximum; inactive = score below 0.9.
# Target: Signal transducer and activator of transcription 3 (Homo sapiens) (UniProt P40763)
# Assay: ATG_STAT3_CIS: Attagene CIS-FACTORIAL HepG2 Assay for human Signal Transducer and Activator of Transcription 3 (STAT3) (AID 2282963)
# Details: HepG2, Attagene cis-factorial STAT3 reporter transcription; actives raise or lower the signal
# Description: ATG_CIS is a cell-based, multiplexed-readout assay that uses HepG2, a human liver cell line, with measurements taken at 24 hours after chemical dosing in a 24-well plate.ATG_STAT3_CIS is one of 52 assay component(s) measured or calculated from the ATG_CIS assay. It is designed to make measurements of mRNA induction, a form of inducible reporter, as detected with fluorescence intensity signals by Reverse transcription polymerase chain reaction (RT-PCR) and Capillary electrophoresis technology.Data from the assay component ATG_STAT3_CIS was analyzed into 1 assay endpoint. This assay endpoint, ATG_STAT3_CIS, was analyzed with bidirectional fitting relative to DMSO as the negative control and baseline of activity. Using a type of inducible reporter, measures of mRNA for gain or loss-of-signal activity can be used to understand the reporter gene at the transcription factor-level as they relate to the gene STAT3. Furthermore, this assay endpoint can be referred to as a primary readout, because this assay has produced multiple assay endpoints where this one serves a reporter gene function. To generalize the intended target to other relatable targets, this assay endpoint is annotated to the dna binding intended target family, where the subfamily is stat protein.
# Human liver HepG2 cells are transiently transfected with multiple reporter transcription units (MRTUs) in 6-well plates using FuGene 6 reagent (Roche; 3 ml FuGene/1 mg DNA). The MRTU constructs are regulated by a cis-regulating element (promoter). […] A major difference between the CIS and TRANS system is that in CIS activities of endogenous TFs are measured, whereas the TRANS assay evaluates changes in activities of exogenous, chimeric NR-Gal4 proteins. […] At the end of 24 hour incubation, total RNA was isolated using TriZol reagent (Invitrogen). The isolated RNA is then reverse-transcribed using oligo(dT) primer and Mo-MLV reverse transcriptase (Invitrogen) with DNAse I (Ambion) treatment for 30 min. The one-tenth of the produced cDNA was amplified by PCR using Taq DNA polymerase (Invitrogen) and two reporter sequence-specific primers. The PCR products were fluorescently labeled by primer extension with 6-arboxyfluorescein (6-FAM) 5'-labeled reporter sequence-specific primer (2 min at 95 C, 20 s at 68 C and 10 min at 72 C) and these products were digested with 5U of HpaI (New England Biolabs) for 2h at 37 C. The fragments were purified using Qiaquick PCR columns (Qiagen), analyzed on an ABI 3130xL genetic analyzer (Applied Biosystems) with peak positions identified by using a set of X-rhodamine (ROX)-labeled MapMarker1000 molecular weight standards (BioVentures). The raw capillary electrophoresis data was processed using Attagraph software (Attagene).
# Chain of Signal transducer and activator of transcription 3 (Homo sapiens) (P40763 whole entry, looked up): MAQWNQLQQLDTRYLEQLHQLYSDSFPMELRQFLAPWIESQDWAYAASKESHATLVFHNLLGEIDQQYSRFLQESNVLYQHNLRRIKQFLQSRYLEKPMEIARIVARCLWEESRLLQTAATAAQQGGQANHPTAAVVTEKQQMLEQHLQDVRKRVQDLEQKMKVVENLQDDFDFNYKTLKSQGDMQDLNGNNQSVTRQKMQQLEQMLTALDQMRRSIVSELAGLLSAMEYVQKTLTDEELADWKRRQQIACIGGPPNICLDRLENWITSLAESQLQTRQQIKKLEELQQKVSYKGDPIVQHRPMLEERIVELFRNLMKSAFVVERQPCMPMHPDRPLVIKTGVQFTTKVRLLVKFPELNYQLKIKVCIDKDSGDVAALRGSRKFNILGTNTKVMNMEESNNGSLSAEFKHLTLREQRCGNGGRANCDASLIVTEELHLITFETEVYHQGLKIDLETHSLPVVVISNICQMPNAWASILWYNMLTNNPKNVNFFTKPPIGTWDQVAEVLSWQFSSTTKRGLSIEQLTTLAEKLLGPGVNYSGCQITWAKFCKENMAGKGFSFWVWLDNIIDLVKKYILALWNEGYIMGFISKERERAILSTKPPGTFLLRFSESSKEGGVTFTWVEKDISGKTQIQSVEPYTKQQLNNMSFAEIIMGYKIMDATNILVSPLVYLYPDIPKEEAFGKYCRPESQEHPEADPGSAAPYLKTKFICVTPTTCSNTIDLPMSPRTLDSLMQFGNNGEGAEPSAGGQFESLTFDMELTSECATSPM
SMILES,AC50,outcome
CC(=O)[C@H]1CC[C@H]2[C@@H]3CCC4=CC(=O)CC[C@]4(C)[C@H]3CC[C@]12C,180 µM (active),inactive
CCNc1nc(N)nc(Cl)n1,,inactive
CCCOC(=O)NCCCN(C)C,,inactive
CCOC(=O)NCCOc1ccc(Oc2ccccc2)cc1,,inactive
COc1c(Cl)ccc(Cl)c1C(=O)O,,inactive
CC(=O)S[C@@H]1CC2=CC(=O)CC[C@]2(C)[C@H]2CC[C@@]3(C)[C@@H](CC[C@@]34CCC(=O)O4)[C@H]12,178 µM (active),inactive
COC(=O)c1ccccc1C(=O)O,,inactive
O=C(c1ccc(O)cc1O)c1ccc(O)cc1O,,inactive
CCCN(CCC)C(=O)SCC,,inactive
CCCCOC(=O)[C@@H](C)Oc1ccc(Oc2ccc(C(F)(F)F)cn2)cc1,,inactive
O=C(c1ccccc1)C1CCCCC1,,inactive
Cc1nn(C)c(Oc2ccccc2)c1C=NOCc1ccc(C(=O)OC(C)(C)C)cc1,,inactive
CCOC(=O)COc1cc(-n2ncc(C(F)(F)F)c(C)c2=O)c(F)cc1Cl,,inactive
O=C(O)c1ccccc1,,inactive
N[C@@H](Cc1cc(I)c(Oc2ccc(O)c(I)c2)c(I)c1)C(=O)O,,inactive
CCSC(=O)N(CC(C)C)CC(C)C,,inactive
COC(=O)CSc1cc(N=c2sc(=O)n3n2CCCC3)c(F)cc1Cl,,inactive
COCCO,,inactive
COC(=O)c1cccc(C)c1S(=O)(=O)NC(=O)Nc1nc(OCC(F)(F)F)nc(N(C)C)n1,,inactive

SMILES,AC50,outcome
CCCCC(CC)COC(=O)c1ccccc1C(=O)O (stereo not given),,inactive
CCN(Cc1c(F)cccc1Cl)c1c([N+](=O)[O-])cc(C(F)(F)F)cc1[N+](=O)[O-],,inactive
CCC(O)=C1C(=O)CC(C(=O)O)CC1=O (stereo not given),,inactive
S=C([S-])NCCNC(=S)[S-].[Mn+2],,inactive
N#CSCSc1nc2ccccc2s1,,inactive
COC(=O)c1ccccc1S(=O)(=O)NC(=O)Nc1nc(OC(F)F)cc(OC(F)F)n1,,inactive
CCCCCCC(C)OC(=O)COc1nc(F)c(Cl)c(N)c1Cl (stereo not given),,inactive
c1ccc2[nH]c(-c3cscn3)nc2c1,,inactive
CCOC(=O)[C@H](C)Oc1ccc(Oc2nc3ccc(Cl)cc3o2)cc1,,inactive
CCOC(=O)C(C)Oc1ccc(Oc2cnc3cc(Cl)ccc3n2)cc1 (stereo not given),,inactive
C[C@]12CC[C@@H]3c4ccc(O)cc4C[C@@H](CCCCCCCCCS(=O)CCCC(F)(F)C(F)(F)F)[C@H]3[C@@H]1CC[C@@H]2O (stereo not given in full),,inactive
CCN(CC)C(=O)c1cccc(C)c1,,inactive
CCOC(=O)c1ccc(O)cc1,,inactive
C=CCOC(Cn1ccnc1)c1ccc(Cl)cc1Cl (stereo not given),,inactive
S=C(S)NCCNC(=S)S.[Mn+2].[S-]C([S-])=NCCN=C([S-])[S-].[Zn+2],,inactive
CN(C)C(=O)Nc1ccc(Cl)c(Cl)c1,,inactive
OB(O)O,,inactive
CCOC(=O)C(C)Oc1ccc(Oc2nc3ccc(Cl)cc3o2)cc1 (stereo not given),,inactive
C#CCOC(=O)[C@@H](C)Oc1ccc(Oc2ncc(Cl)cc2F)cc1,,inactive

# — PubChem BioAssay (EPA / NIEHS)
